Integrin act MD = activators of alpha7 integrin expression for muscular dystrophy. alpha7betagal myoblasts, beta-gal FDG fluorescence, 48 h. Potency, µM (highest dose often 38.3 µM), for inactives: at the highest dose activation, actives largely listed as activators. actives 0.064% (n = 350,000);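 also: potency is read from the fitted curve at half-maximal effect; 100% = response of the positive control SU9516; nearly all actives have a fitted effect of over 60% in size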
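alpha7betagal+/- myoblasts (passage 13, 250/well) treated 48 h at 37C with compounds at 1:260 dilution of DMSO stock. Lysed, then beta-galactosidase activity read as FDG fluorescence (ex 480/em 540) after 30 min, with pre-read for autofluorescence.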
IL-1B inflam inh = blocks inflammasome-driven IL-1 beta release; THP-1 LPS/ATP IL-1B secretion, AlphaLISA, 16 h; active compounds read low; activity change, % at 57.5 µM; actives 4.7% (n = 360,000); AID 743279; in the data active = activity change below about -50%; inconclusive = mostly about -30% to -49%; also: % is scaled to controls: 0 for no effect and ±100 for the full control effect
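Secreted IL-1B measured by AlphaLISA bead assay after 16 h compound exposure of THP-1 cells; compounds (final up to 57.5 uM) added 1 h before LPS (250 ng/mL) and ATP (1.25 mM) stimulation; lower signal means less secretion.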
ATXN2 expr inh = ATXN2 expression inhibition. HEK-293 ATXN2-luciferase reporter, luminescence, 24 h. Potency, µM (titrated, usually from 57 µM), for the others: at the top dose activity change, negative = inhibition, actives largely listed as inhibitors. actives 0.72% (n = 360,000). AID 1745845; also: potency is read from the fitted curve at half-maximal effect; % is scaled to controls: 0 for no effect and ±100 for the full control effect; nearly all actives have a fitted effect of over 55% in size
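ATXN2-luciferase reporter cells (luciferase flanked by upstream and downstream ATXN2 gene portions) were treated 24 h at 37 °C with compounds at up to 57 uM. SteadyGlo luminescence gave expression; GF-AFC fluorescence gave viability.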
D3 antag = antagonists of human D3 dopamine receptor | P35462 | D3R cells, DiscoveRx beta-arrestin luminescence, antagonist mode; active compounds read low | max response, negative = inhibition, % | actives 2.5% (n = 360,000); in the data active = max response below about -50%; inconclusive = no clear call, values can overlap the other calls; also: % is scaled to controls: 0 for no effect and ±100 for the full control effect
Target sequence (P35462 whole entry, looked up): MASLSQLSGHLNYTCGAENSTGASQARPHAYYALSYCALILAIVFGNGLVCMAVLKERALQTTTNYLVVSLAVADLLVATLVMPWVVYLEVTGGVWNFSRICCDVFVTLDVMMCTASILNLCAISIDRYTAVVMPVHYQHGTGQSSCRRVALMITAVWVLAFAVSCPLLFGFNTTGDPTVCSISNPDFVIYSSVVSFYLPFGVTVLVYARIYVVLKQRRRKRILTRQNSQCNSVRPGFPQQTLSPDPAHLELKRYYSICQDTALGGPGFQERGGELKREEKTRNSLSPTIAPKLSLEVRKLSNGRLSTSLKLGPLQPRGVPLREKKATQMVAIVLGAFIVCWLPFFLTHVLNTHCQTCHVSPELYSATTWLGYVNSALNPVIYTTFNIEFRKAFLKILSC
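Cells plated overnight at 1500 cells/well, then exposed to library compounds with dopamine controls for 90 minutes at 37 degrees C. DiscoveRx reagent added for 30–60 minutes at room temperature; luminescence read, quantitative HTS format.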
D3 ag = activates the human D3 dopamine receptor; P35462; actives 0.58% (n = 410,000); AID 652048; max activation, %; D3R DiscoveRx beta-arrestin cells, luminescence, 90 min; in the data active = max activation above about 30%; also: 0% is about no effect
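Cells at 1500/well, incubated overnight, then treated with pinned compounds (dopamine as control) for 90 min at 37 degrees C. DiscoveRx reagent added for 30 - 60 minutes at room temperature; luminescence read.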
ATXN viability = viability counter-screen for ATXN expression inhibitors. S2 cells (HEK-293 line with an ATXN2-luciferase reporter) viability, CellTiter-Fluor protease fluorescence, 24 h. Potency, µM (highest dose often 56.7 µM), most hits filed as cytotoxic. actives 0.49% (n = 400,000); also: potency is read from the fitted curve at half-maximal effect; nearly all actives have a fitted effect of over 40% in size
* hit, by the source's call; i = inactive; ? = inconclusive; nt = no result given; ! = a repeat was not active; [ ] = dose if it differs, or a comment. This is a sample that favours compounds with a hit; in the whole collection about 7% have one here. Unless noted, calls follow the shape of the dose curve; as a rule, active = well fitted curve in the direction sought with a large enough effect; inconclusive = small, poorly fitted or top-dose-only effect, or another doubt; inactive = no such curve, though single readings can be large; an effect the other way counts as inactive or inconclusive.

SMILES	Integrin act MD	IL-1B inflam inh	ATXN2 expr inh	D3 antag	D3 ag	ATXN viability
Cc1ccc(S(=O)(=O)c2ccc([N+](=O)[O-])o2)cc1	-52%	-100*	6.7µM*	-111*	-38	11µM*
O=C(Nc1ccc(Cl)c(Cl)c1)Nc1ccc(N2CCCC2)c(S(=O)(=O)Nc2ccccc2Cl)c1	-53%	-52*	?	-13	7	?
O=[N+]([O-])c1ccc(N2CCN(C(=S)NCc3ccc(Cl)cc3)CC2)cc1	-8%	nt	nt	-53*	-3	i
CCOC(=O)c1ccc(Nc2c(-c3ccc(O)c(OC)c3)nc3nc[nH]n23)cc1	nt	nt	6%	nt	1	?
O=C(c1ccc(Cl)cc1)N(Cc1ccco1)Cc1ccco1	nt	nt	nt	nt	3	nt
Cc1cccc(C#Cc2ccccc2)n1	nt	-18	37%	-21	0	i
O=C(NC(Cc1ccccc1)C(=O)O)/C(=C\c1ccco1)NC(=O)c1ccco1 (stereo not given)	-19%	0	-18%	4	11	i
CCN1CCCC1CNC(=O)c1cc(S(=O)(=O)CC)ccc1OC (stereo not given)	nt	nt	nt	nt	-24	i
CCCc1nc(C)c2c(=O)[nH]c(-c3cc(S(=O)(=O)N4CCN(CC)CC4)ccc3OCC)nn12	nt	-13	19µM*!	-1	15	i
Cc1ccccc1-c1nnn(CC(=O)Nc2ccc3c(c2)OCCO3)n1	-28%	33	-3%	-11	0	i
CCOc1ccc(CN2CCN(C(=O)c3cccc(F)c3)CC2)cc1	-28%	-60*	-18%	?	-21	i
Cc1ccc(C(C)C)c(OCc2ccc(C(=O)N/N=C/c3ccc(C(=O)O)cc3)cc2)c1	-10%	15	nt	10	1	i
CCCn1c(NC(=O)c2ccco2)nc2ccccc21	-22%	0	-25%	-7	0	?
COC(=O)c1cc2c(C)[nH]c(C)c2cc(C(=O)OC)c1=O	-8%	-19	3%	3	1	i
O=[N+]([O-])c1cccc(SSc2cccc([N+](=O)[O-])c2)c1	-66%	?	-12%	-69*	-28	?
O=C(/C=C/c1cccs1)c1ccc(N2CCOCC2)cc1	-16%	-69*	nt	-6	2	?
COc1ccc(OC)c(NC2=NC3(CCCCC3)N=C(N)N2)c1	0%	-11	-1%	-55*	0	i
CCN(Cc1cnn(C)c1)C(=O)c1cc(COc2cc(C)c(Cl)c(C)c2)on1	18%	-3	6%	2	-5	i
CC(=O)N1CCc2c(sc(NC(=O)CSc3ccccc3)c2-c2nc3ccccc3s2)C1	nt	nt	nt	nt	-3	nt
O=C1CCC/C(=N/Nc2ccc(Cl)cc2)C1	-34%	3	-9%	-13	-1	i
COc1ccc(NC(=O)C(=O)NNC(=O)c2cccs2)cc1	-29%	1	13%	-21	-8	i
CCc1cc2cccc(C)c2nc1SCC(=O)c1ccc(NC(C)=O)cc1	25%	-5	-13%	43	81*	i
CCC(C(=O)N/N=C(\C)c1cccnc1)c1ccccc1 (stereo not given)	-7%	8	2%	1	-3	i
CCc1ccc2nc(N(CCN(C)C)C(=O)c3ccc4ccccc4c3)sc2c1	-18%	-54*	10%	-4	-13	i
CC(C)c1ccc(C2Sc3ccccc3NC3=C2C(=O)c2ccccc23)cc1 (stereo not given)	nt	nt	nt	nt	-17	nt
SMILES	Integrin act MD	IL-1B inflam inh	ATXN2 expr inh	D3 antag	D3 ag	ATXN viability
COC(=O)CN=Cc1c(C)[nH]n(-c2ccccc2)c1=O	4%	0	nt	8	4	i
COc1cc(C(=O)OCC(=O)NCc2ccco2)cc(OC)c1OC	-27%	-67*	-8%	21	10	i
CCCOc1cccc(-c2cc(C(=O)N/N=C/c3cccnc3)c3ccccc3n2)c1	-29%	i	24%	9	-5	i
COc1cc2c(cc1NC(=O)CN(C)Cc1ccc(OC)c(OC)c1)oc1ccccc12	-2%	-25	-37%	43	38*	i
CCCCNc1nnc(SCC(=O)c2c(N)n(CCC)c(=O)[nH]c2=O)s1	4µM*	3	nt	2	2	i
CCC(CC)C(=O)N(C)c1c(C)nc2c(OCc3cccc(OC)c3)cccn12	nt	0	-20%	-22	-2	i
Cc1cc(C(=O)OCC(=O)N(C)c2c(N)n(Cc3ccccc3)c(=O)[nH]c2=O)c(C)n1-c1ccccc1	-6%	-55*	9%	5	-11	i
CC(=O)Nc1cccc(-c2ccnc3c2CC(C)(C(=O)NCc2cccc(Cl)c2)O3)c1 (stereo not given)	nt	65	-26%	-26	-8	?
COc1ccccc1CNC(=O)C(C)NS(=O)(=O)c1ccc(Br)cc1 (stereo not given)	-6%	9	-4%	-68*	2	i
COc1ccc(Cn2cc(CN3CC(N4CCN(CCO)CC4)CS3(=O)=O)nn2)cc1 (stereo not given)	nt	17	2%	6	4	i
O=C(CCCN1C(=O)/C(=C/c2cccc(Br)c2)SC1=S)Nc1ccccn1	-22%	?	10µM*	?	0	?
COc1ccc(O)c(C(=O)CC(=O)c2ccncc2)c1	?	-29	-23%	3	3	i
Cc1noc(NS(=O)(=O)c2ccc(NC(=O)Nc3ccc(Cl)c(Cl)c3)cc2)c1C	26%	8	5%	-77*	5	i
CCN(CC)S(=O)(=O)c1cc(NC(=O)C2CCN(c3ncnc4sc(C)c(C)c34)CC2)ccc1Cl	-2%	-28	11µM*	3	2	?
COc1cc(NC(=S)NC(=O)CCc2ccccc2)cc(OC)c1	-12%	0	0%	-52*	-12	i
COc1ccc(NC(=O)CCCNC(=O)c2ccc(Cl)cc2)cc1S(=O)(=O)N1CCOCC1	7%	40	0%	1	8	i
COc1ccc(-c2nc(Cn3c(SCc4ccc(F)cc4)nc4ccncc43)c(C)o2)cc1OC	6%	-20	-22%	1	-5	?
Cc1nc(SCC(=O)Nc2ccc(CN3CCCC3)cc2)c2c(C)c(C)sc2n1	0%	-94*	4%	?	-12	?
